# An excerpt weighted towards active compounds, which were near 3.9% of everything screened.
# FH mod = Identification of activators of human fumarate hydratase by quantitative high-throughput screening | hit rate 0.22% among 54,000 | FH coupled MDH/diaphorase resazurin fluorescence, 15 min | Potency, µM (doses to about 79.9 µM), for inactives: at the highest dose activity change, negative = inhibition, actives largely listed as inhibitors | Fumarate hydratase, mitochondrial (Homo sapiens), P07954; further: potency means the concentration at half of the fitted maximal effect; on the % scale 0 is the no-effect control and ±100 the full control effect; the screen sought activators but most active calls are inhibition curves; nearly all actives have a fitted effect of over 45% in size
# GALC G270D act = raises human GALC G270D mutant activity in cells; AID 1159614; 145M-Twi-hGALC-G270D cells (Twitcher mouse brain line with human GALC G270D), HMU-beta-Gal fluorescence, 48 h; Potency, µM (top dose mostly 57.5 µM), most hits filed as activators; P54803; hit rate 0.1% among 45,000; further: potency means the concentration at half of the fitted maximal effect; 0% is about no effect; nearly all actives have a fitted effect of over 65% in size
# Target sequence (P54803 whole entry G286D): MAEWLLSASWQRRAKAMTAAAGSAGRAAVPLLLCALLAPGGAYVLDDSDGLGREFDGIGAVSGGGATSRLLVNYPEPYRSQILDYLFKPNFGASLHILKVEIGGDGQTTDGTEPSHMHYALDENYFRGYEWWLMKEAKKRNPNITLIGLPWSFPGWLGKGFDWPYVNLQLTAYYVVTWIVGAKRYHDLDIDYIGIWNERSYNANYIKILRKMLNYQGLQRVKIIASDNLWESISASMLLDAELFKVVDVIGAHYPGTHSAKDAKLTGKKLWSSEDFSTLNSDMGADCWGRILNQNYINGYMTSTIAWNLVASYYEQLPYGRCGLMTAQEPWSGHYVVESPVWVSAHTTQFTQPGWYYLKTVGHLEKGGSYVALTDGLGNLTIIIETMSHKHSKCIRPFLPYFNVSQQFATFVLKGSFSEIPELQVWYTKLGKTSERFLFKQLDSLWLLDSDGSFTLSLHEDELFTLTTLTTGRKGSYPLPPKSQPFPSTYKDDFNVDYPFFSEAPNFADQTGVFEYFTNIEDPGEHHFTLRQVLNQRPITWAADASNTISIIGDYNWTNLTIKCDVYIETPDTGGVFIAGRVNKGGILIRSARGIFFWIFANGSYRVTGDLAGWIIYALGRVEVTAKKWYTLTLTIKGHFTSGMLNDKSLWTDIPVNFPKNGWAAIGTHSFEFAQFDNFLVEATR
#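 Live 145M-Twi cells (Twitcher mouse brain-derived, GALC-null) stably expressing human GALC-G270D, with a wild-type GALC line, were compound-treated. Residual GALC activity was then read as fluorescence from 0.1 mM final HMU-β-gal at pH 5.2; higher signal means activation.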
# NTMT1 inh = blocks human N-terminal methyltransferase 1 activity. AID 1645870. Q9BV86. Potency, µM (highest dose often 114 µM), without a hit: top-dose activity change, negative = inhibition, usual class: inhibitors. hit rate 2.5% among 59,000. NTMT1 MTase-Glo SAH luminescence, purified enzyme;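 further: potency means the concentration at half of the fitted maximal effect; plate controls were DMSO vehicle for no effect and no enzyme for full effect; nearly all actives have a fitted effect of over 65% in size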
# DRV1 agonist = GPR32 (DRV1) agonism, beta-arrestin recruitment; hit rate 2.5% among 48,000; CHO-K1 GPR32 beta-arrestin PathHunter luminescence, 90 min; zero percent set by DMSO-only wells; O75388; activation, % at 76.9 µM;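 active means activation of at least 60% and not above a set upper limit, about 1 call in 100 departs from these limits; inconclusive means activation of 40% to 60%, or above that upper limit; inactive means activation under 40%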; further: 0% is about no effect
#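 Readings come from a cell-based beta-arrestin complementation format: CHO-K1 GPR32 stable cells (2,500/well) treated 90 min with compounds, then beta-Gal substrate added for 1 h before chemiluminescence imaging.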
# p53null 32C tox = selectivity test: cytotoxicity in p53 null cells, permissive temperature; H1299-neo p53 null cells, ATP luminescence, 24 h, 32C; Potency, µM (doses to about 46.1 µM), without a hit: at the highest dose activity change, negative = cytotoxicity, actives largely listed as cytotoxic; hit rate 0.62% among 55,000; AID 903;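 further: potency means the concentration at half of the fitted maximal effect; 0% = DMSO only and -100% = full killing by 100 µM tamoxifen; nearly all actives have a fitted effect of over 55% in size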
#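 Overnight 37C seeding (600 cells/well) of H1299-neo preceded a 24 hr, 32C exposure to compounds up to 46 uM. ATP levels, read by luminescence after 20 min at RT, indicated surviving cells.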
# p53null 39C tox = selectivity test: cytotoxicity in p53 null cells, nonpermissive temperature | Potency, µM (top dose mostly 46.1 µM), for inactives: at the top dose activity, negative = cell killing, actives largely listed as cytotoxic | H1299 p53-null (neo) cells, 39C, ATPlite viability, 24 h | hit rate 0.97% among 55,000;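 further: potency means the concentration at half of the fitted maximal effect; 0% = DMSO only and -100% = full killing by 100 µM tamoxifen; nearly all actives have a fitted effect of over 50% in size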
#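 Following overnight plating at 37C (600 cells/well), H1299-neo or H1299-p53A138V cells are dosed up to 46 uM. Incubation lasts 24 hr at 39C before ATP detection.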
# An asterisk follows results filed as active; i = inactive; ? = inconclusive; nt = not tested or not shown; ! = a repeat was not active; [ ] = dose if it differs, or a comment. Unless noted, the call rests on the fitted dose curve; in most records, active means well fitted curve in the direction sought with a large enough effect; inconclusive means small, poorly fitted or top-dose-only effect, or another doubt; inactive means no such curve, though single readings can be large; an effect the other way counts as inactive or inconclusive.
SMILES,FH mod,GALC G270D act,NTMT1 inh,DRV1 agonist,p53null 32C tox,p53null 39C tox
FC(F)(F)c1ccc(N2CCNCC2)nc1Cl,3.1%,nt,4.5%[57.5 µM],nt,nt,nt
CC(C)(O)/C=C/C(=O)[C@](C)(O)[C@H]1[C@H](O)C[C@@]2(C)[C@@H]3CC=C4[C@@H](C=C(O)C(=O)C4(C)C)[C@]3(C)C(=O)C[C@]12C,12.9%[13.5 µM],nt,11.3%[29.8 µM],nt,nt,nt
CN(C)c1cc2c(cc1Sc1nc3c(N)nccc3n1CCNCC(C)(C)C)OCO2,1.7%,nt,-16.1%,nt,nt,nt
C[C@]12CCC(=O)C=C1CC[C@@H]1[C@@H]2CC[C@]2(C)C(=O)CC[C@@H]12,-3.6%[53.3 µM],i,17.9%[57.5 µM],48.8,nt,nt
CCOC(=O)c1ccc(N2C(=O)c3n[nH]c(-c4cccs4)c3C2c2ccc(C(C)(C)C)cc2)cc1 (centres undefined),?,i,7.8%,-4.5,32.8%,?
COc1ccc(NC(=O)CCc2nc(C3=CCN(Cc4cccc(Cl)c4)CC3)no2)c(OC)c1,-25.8%,i,-2.1%,27.2,14.7%,11.0%
O=C(O)C(=O)c1cn(Cc2ccccc2)c2ccc(-c3ccc(OC(F)(F)F)cc3)cc12,-13.2%,nt,39.8µM*!,nt,nt,nt
C[C@]12Cc3nonc3C[C@@H]1CC[C@@H]1[C@@H]2CC[C@@]2(C)[C@H]1CC[C@]2(C)O,-10.8%[53.3 µM],i,-15.1%[57.5 µM],65.4*,nt,nt
CCCN(CCC)CCc1ccc(OC)c(OCCc2ccccc2)c1,2.9%,nt,-3.8%[57.5 µM],nt,nt,nt
COc1ccc2c(c1)c(CCN(C)C)cn2S(=O)(=O)c1ccccc1,0.0%,nt,-3.4%[57.5 µM],nt,nt,nt
CC[C@H](C)[C@H](NC(=O)[C@H]1CCCCN1C)C(=O)N(COC(=O)CC(C)C)[C@H](C[C@@H](OC(C)=O)c1nc(C(=O)N[C@@H](Cc2ccc(O)cc2)C[C@H](C)C(=O)O)cs1)C(C)C,5.7%[1.9 µM],nt,2.3%[1.07 µM],nt,nt,nt
Cc1cccn2c(=O)cc(COc3cccc(NC(=O)COc4ccc(F)cc4)c3)nc12,-13.3%,i,?,-10.1,12.6µM*,12.6µM*
COC(=O)C12C(=O)C(C)(O)C(=O)C1(C)C(C)=CC1C34CCC(OC3=O)C(C)(C)C4CCC12C (centres undefined),-0.1%[53.3 µM],nt,-4.2%[29.8 µM],nt,nt,nt
C/C=C(\C)C(=O)O[C@@H]1[C@@H](C)[C@]2(O)C3C=C(C)C(=O)[C@@]3(O)CC(CO)=C[C@H]2C2C(C)(C)[C@@]21OC(=O)C(C)CC (some centres undefined),-0.3%[53.3 µM],nt,0.3%[29.8 µM],nt,nt,nt
Nc1ccc(N=Nc2ccccc2)cc1,?,i,126µM*,-75.3,nt,nt
C[C@]12CCC(=O)C=C1CC[C@@H]1[C@H]3CC[C@](C)(O)[C@@]3(C)CC[C@@H]12,7.5%,i,?,106.4*,nt,nt
O=P1(N(CCCl)CCCl)NCCCO1 (centres undefined),5.1%[53.3 µM],i,35.5µM*!,8.8,nt,nt
C=CC[C@]1(O)CC[C@H]2[C@@H]3CCC4=CC(=O)CCC4=C3C=C[C@@]21C,-8.1%[53.3 µM],i,22.4µM*,21.4,nt,nt
OCc1nnc2n1-c1ccc(Cl)cc1C(c1ccccc1Cl)=NC2,12.5%,nt,8.9%[57.5 µM],nt,nt,nt
C=CCN1CC[C@]23c4c5ccc(O)c4O[C@H]2[C@@H](O)CC[C@@]3(O)[C@H]1C5,4.8%,nt,18.6%[57.5 µM],nt,nt,nt
Cc1[nH]nc2ccc(-c3cncc(OC[C@@H](N)Cc4c[nH]c5ccccc45)c3)cc12,2.2%,nt,39.8µM*!,nt,nt,nt
NC(=O)CI,25.1µM*,nt,nt,-9.8,nt,nt
O=S(=O)(O)C(F)(F)C(F)(F)C(F)(F)C(F)(F)C(F)(F)C(F)(F)C(F)(F)C(F)(F)F,?,i,22.4µM*,?,nt,nt
c1ccc(CN2CCNCC2)cc1,30.9%[162 µM],i,100µM*,-11.5,nt,nt
C/C=C(\C)C(=O)OC1CC2C(CC=C3CC(OC4CC(OC)C(OC5CC(OC)C(OC6CC(OC)C(OC7CC(OC)C(O)C(C)O7)C(C)O6)C(C)O5)C(C)O4)CCC32C)C2(O)CCC(C(C)=O)C12C (centres undefined),-0.1%[20.6 µM],nt,11.6%[12.6 µM],nt,nt,nt
SMILES,FH mod,GALC G270D act,NTMT1 inh,DRV1 agonist,p53null 32C tox,p53null 39C tox
FC(F)(F)c1cccc(C2=CCN(CCc3ccc4ccccc4c3)CC2)c1,-1.3%[53.3 µM],i,28.2%[57.5 µM],99.8*,nt,nt
Cc1cccc(CN2CC=C(c3noc(CCC(=O)Nc4ccc(C)c(F)c4)n3)CC2)c1,?,i,13.6%,93.6*,-3.9%,0.0%
C[C@]12CC[C@H]3[C@@H](CCC4=CC(=O)CC[C@@H]43)[C@@H]1CC[C@@H]2OC(=O)CCc1ccco1,-4.1%[53.3 µM],i,25.1µM*,118.6*,nt,nt
CC(N)Cc1c[nH]c2ccccc12 (centres undefined),25.0%,nt,4.5%[57.5 µM],nt,nt,nt
COc1cc(CCNCc2ccccc2O)c(OC)cc1C#N,-0.1%,nt,-3.7%[57.5 µM],nt,nt,nt
NCCc1cc(O)c(O)cc1O,-9.9%[53.3 µM],i,28.2µM*,-18.9,nt,nt
C/C=C(\C)C(=O)OC1C2C3(C)CCC(OC4CC(OC)C(OC5OC(C)C(O)C(OC)C5O)C(C)O4)CC3CCC23OC32CCC(C(C)=O)C2(C)C1OC(=O)/C(C)=C/C (centres undefined),4.0%[20.6 µM],nt,11.3%[12.6 µM],nt,nt,nt
CCOC(=O)CC(SP(=S)(OC)OC)C(=O)OCC (centres undefined),2.3%[53.3 µM],i,31.6µM*!,-23.9,nt,nt
CC(=O)[O][Hg][c]1ccccc1,-10.6%[53.3 µM],i,2.82µM*,?,nt,nt
COc1ccc(NC(=O)CCc2nc(C3=CCN(Cc4cccc(Cl)c4)CC3)no2)cc1OC,?,i,?,93.8*,2.6%,17.0%
CCOC(=O)c1ccc(N2C(=O)c3n[nH]c(-c4cccs4)c3C2c2ccc(Cl)cc2Cl)cc1 (centres undefined),-20.3%,i,11.6%,-1.5,?,17.8µM*
C[C@]12CC[C@@H]3[C@@H](CCC4=CC(=O)CC[C@@H]43)[C@@H]1CC[C@@H]2OC(=O)CCc1ccccc1,-10.7%[53.3 µM],nt,17.8%[57.5 µM],nt,nt,nt
COc1ccc2nc(N3CCN(C(=O)CS(=O)(=O)c4ccc(C)cc4)CC3)sc2c1,-27.1%,i,-20.9%,36.0,10µM*,84.7%
CO[C@@H]1[C@@H](O)[C@@H](O[C@H]2CC[C@]3(C=O)C4CC[C@]5(C)[C@@H](C6=CC(=O)OC6)CC[C@]5(O)[C@@H]4CC[C@H]3C2)O[C@@H](C)[C@H]1O[C@@H]1O[C@H](CO[C@@H]2O[C@H](CO)[C@@H](O)[C@H](O)[C@H]2O)[C@@H](O)[C@H](O)[C@H]1O (some centres undefined),4.8%[20.6 µM],nt,5.3%[12.6 µM],nt,nt,nt
CCN(CC)C(C)C(=O)c1ccccc1 (centres undefined),-1.8%[53.3 µM],i,23.1%[57.5 µM],-7.5,nt,nt
